According to paper PMC7862700, “An all-to-all approach to the identification of sequence-specific readers for epigenetic DNA modifications on cytosine”:

How the values were obtained:
Test in all cases: DAPPL (digital affinity profiling via proximity ligation, sequencing); 10 mM Tris-HCl pH 7.5, 50 mM NaCl, 1 mM DTT, 4% glycerol, room temperature, 30 min; GST-TFs on glutathione beads, 16-mer random dsDNA library, 0.1% formaldehyde crosslink after washing; high values mean tight binding
[1] = biological target: SPI1 (Homo sapiens, UniProt P17947 1-270); conditions: protein: recombinant; tags: N-terminal GST; dsDNA, one strand shown
Procedure, shortened: (§1)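 In yeast, human transcription factors were expressed with a GST fusion, then pulled down on glutathione beads and given DNA barcodes. Pooled with a tag-only sample, they were exposed to 200 nmole of a 16-mer random double-stranded DNA library (Tris/NaCl/DTT/glycerol buffer, room temperature, 30 min), washed, crosslinked with 0.1% formaldehyde, proximity-ligated using BsaI/T4 ligase for 1 h at 37 °C, PCR-amplified and read on an Illumina NextSeq500. Each hexamer's frequency of reads for a factor, divided by the matching frequency for the tag-only sample, gives the binding signal.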

[2] = biological target: T1, FEV (Homo sapiens, UniProt Q99581 1-238); conditions: protein: recombinant; tags: N-terminal GST; dsDNA, one strand shown
T1 sequence: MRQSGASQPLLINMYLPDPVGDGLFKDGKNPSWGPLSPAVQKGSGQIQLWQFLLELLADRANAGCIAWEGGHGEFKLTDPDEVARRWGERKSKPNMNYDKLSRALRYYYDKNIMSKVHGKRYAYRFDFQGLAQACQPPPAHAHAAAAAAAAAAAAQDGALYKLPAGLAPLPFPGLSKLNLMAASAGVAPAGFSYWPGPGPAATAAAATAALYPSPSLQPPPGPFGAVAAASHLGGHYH
Procedure, shortened: as §1

[3] = biological target: T2, ETV2 (Homo sapiens, UniProt O00321 1-342); conditions: protein: recombinant; tags: N-terminal GST; dsDNA, one strand shown
T2 sequence: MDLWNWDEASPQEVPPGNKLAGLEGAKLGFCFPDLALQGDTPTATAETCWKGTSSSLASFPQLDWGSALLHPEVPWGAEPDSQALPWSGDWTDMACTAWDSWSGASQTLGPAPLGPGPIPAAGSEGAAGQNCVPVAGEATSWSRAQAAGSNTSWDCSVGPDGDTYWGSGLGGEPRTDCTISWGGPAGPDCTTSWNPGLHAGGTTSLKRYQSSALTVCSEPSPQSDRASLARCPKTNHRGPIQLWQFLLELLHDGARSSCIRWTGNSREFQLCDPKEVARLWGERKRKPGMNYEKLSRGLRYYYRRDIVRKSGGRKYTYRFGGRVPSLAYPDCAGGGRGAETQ
Procedure, shortened: as §1

[4] = biological target: CRX (Homo sapiens, UniProt O43186 1-299); conditions: protein: recombinant; tags: N-terminal GST; dsDNA, one strand shown
Procedure, shortened: as §1

[5] = biological target: T3, ELF5 (Homo sapiens, UniProt Q9UKW6-2 1-255); conditions: protein: recombinant; tags: N-terminal GST; dsDNA, one strand shown
T3 sequence: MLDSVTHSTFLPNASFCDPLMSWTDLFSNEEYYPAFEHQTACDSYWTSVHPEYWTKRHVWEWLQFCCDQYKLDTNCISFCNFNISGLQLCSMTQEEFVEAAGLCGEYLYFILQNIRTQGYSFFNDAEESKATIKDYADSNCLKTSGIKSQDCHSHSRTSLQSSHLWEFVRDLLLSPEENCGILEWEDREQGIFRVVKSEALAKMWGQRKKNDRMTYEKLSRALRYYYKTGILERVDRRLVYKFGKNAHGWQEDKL
Procedure, shortened: as §1

[6] = biological target: HSF1 (Homo sapiens, UniProt Q00613 1-529); conditions: protein: recombinant; tags: N-terminal GST; chain copies: 3; dsDNA, one strand shown
Procedure, shortened: as §1

Chain of CRX (O43186 whole entry): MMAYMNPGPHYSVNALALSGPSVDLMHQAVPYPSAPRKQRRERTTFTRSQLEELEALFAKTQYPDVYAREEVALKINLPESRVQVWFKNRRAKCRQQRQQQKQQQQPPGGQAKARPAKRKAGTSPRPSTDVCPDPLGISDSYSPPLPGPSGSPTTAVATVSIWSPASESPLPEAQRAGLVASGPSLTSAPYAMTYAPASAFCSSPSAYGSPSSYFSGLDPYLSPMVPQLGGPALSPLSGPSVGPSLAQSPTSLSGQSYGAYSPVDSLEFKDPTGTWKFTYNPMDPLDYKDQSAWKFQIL
Chain of HSF1 (Q00613 whole entry): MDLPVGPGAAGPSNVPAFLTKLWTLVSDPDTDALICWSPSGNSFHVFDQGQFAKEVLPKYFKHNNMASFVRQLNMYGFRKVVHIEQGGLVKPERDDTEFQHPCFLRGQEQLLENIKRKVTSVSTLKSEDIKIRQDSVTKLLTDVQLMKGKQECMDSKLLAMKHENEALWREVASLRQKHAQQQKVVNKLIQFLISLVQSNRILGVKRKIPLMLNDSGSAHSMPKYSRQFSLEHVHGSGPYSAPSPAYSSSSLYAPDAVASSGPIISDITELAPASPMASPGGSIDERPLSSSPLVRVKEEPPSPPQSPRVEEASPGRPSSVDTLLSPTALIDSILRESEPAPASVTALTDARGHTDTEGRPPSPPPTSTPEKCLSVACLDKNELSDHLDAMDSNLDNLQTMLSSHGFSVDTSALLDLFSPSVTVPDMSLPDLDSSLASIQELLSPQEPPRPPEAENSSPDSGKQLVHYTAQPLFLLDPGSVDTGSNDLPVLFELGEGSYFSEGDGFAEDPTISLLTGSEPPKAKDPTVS

GCAGCT
binding signal [1]: 1 fold enrichment (6-mer frequency, TF over GST control) | binding signal [2]: 1.09 fold enrichment (6-mer frequency, TF over GST control) | binding signal [3]: 1.06 fold enrichment (6-mer frequency, TF over GST control) | binding signal [4]: 1 fold enrichment (6-mer frequency, TF over GST control)

CGCCCA
binding signal [2]: 1.02 fold enrichment (6-mer frequency, TF over GST control)

GAACTG
binding signal [1]: 1.2 fold enrichment (6-mer frequency, TF over GST control) | binding signal [3]: 1.02 fold enrichment (6-mer frequency, TF over GST control) | binding signal [5]: 1.01 fold enrichment (6-mer frequency, TF over GST control)

GCCCCG
binding signal [1]: 1.08 fold enrichment (6-mer frequency, TF over GST control) | binding signal [2]: 1.12 fold enrichment (6-mer frequency, TF over GST control) | binding signal [3]: 1.06 fold enrichment (6-mer frequency, TF over GST control)

GTGCAT
binding signal [1]: 1.15 fold enrichment (6-mer frequency, TF over GST control) | binding signal [2]: 1.06 fold enrichment (6-mer frequency, TF over GST control) | binding signal [3]: 1.02 fold enrichment (6-mer frequency, TF over GST control) | binding signal [5]: 1.02 fold enrichment (6-mer frequency, TF over GST control)

GAAGCC
binding signal [2]: 1.05 fold enrichment (6-mer frequency, TF over GST control) | binding signal [3]: 1.04 fold enrichment (6-mer frequency, TF over GST control) | binding signal [5]: 1.07 fold enrichment (6-mer frequency, TF over GST control)

TGGGTG
binding signal [1]: 1 fold enrichment (6-mer frequency, TF over GST control) | binding signal [5]: 1.04 fold enrichment (6-mer frequency, TF over GST control)

GTACGA
binding signal [1]: 1.05 fold enrichment (6-mer frequency, TF over GST control) | binding signal [2]: 1.01 fold enrichment (6-mer frequency, TF over GST control) | binding signal [3]: 1.07 fold enrichment (6-mer frequency, TF over GST control) | binding signal [5]: 1.03 fold enrichment (6-mer frequency, TF over GST control)

GCAATC
binding signal [1]: 1.02 fold enrichment (6-mer frequency, TF over GST control) | binding signal [2]: 1.05 fold enrichment (6-mer frequency, TF over GST control) | binding signal [6]: 1.01 fold enrichment (6-mer frequency, TF over GST control) | binding signal [3]: 1.05 fold enrichment (6-mer frequency, TF over GST control) | binding signal [4]: 1 fold enrichment (6-mer frequency, TF over GST control)

ACGCTC
binding signal [3]: 1.02 fold enrichment (6-mer frequency, TF over GST control)

GTACTG
binding signal [1]: 1.04 fold enrichment (6-mer frequency, TF over GST control)

GCTAGA
binding signal [6]: 1.96 fold enrichment (6-mer frequency, TF over GST control) | binding signal [4]: 1.15 fold enrichment (6-mer frequency, TF over GST control)

CACAGC
binding signal [2]: 1.03 fold enrichment (6-mer frequency, TF over GST control) | binding signal [3]: 1.05 fold enrichment (6-mer frequency, TF over GST control)

ACACGG
binding signal [5]: 1.15 fold enrichment (6-mer frequency, TF over GST control)

AGCTCG
binding signal [2]: 1.03 fold enrichment (6-mer frequency, TF over GST control) | binding signal [6]: 1.02 fold enrichment (6-mer frequency, TF over GST control) | binding signal [3]: 1 fold enrichment (6-mer frequency, TF over GST control)

CGCGCG
binding signal [3]: 1.05 fold enrichment (6-mer frequency, TF over GST control)

TCGAAC
binding signal [6]: 2 fold enrichment (6-mer frequency, TF over GST control) | binding signal [3]: 1.03 fold enrichment (6-mer frequency, TF over GST control) | binding signal [4]: 1.07 fold enrichment (6-mer frequency, TF over GST control) | binding signal [5]: 1.04 fold enrichment (6-mer frequency, TF over GST control)

CAAACA
binding signal [1]: 1.14 fold enrichment (6-mer frequency, TF over GST control) | binding signal [2]: 1.1 fold enrichment (6-mer frequency, TF over GST control) | binding signal [3]: 1.13 fold enrichment (6-mer frequency, TF over GST control) | binding signal [5]: 1.11 fold enrichment (6-mer frequency, TF over GST control)

AGCACA
binding signal [1]: 1.06 fold enrichment (6-mer frequency, TF over GST control) | binding signal [2]: 1.12 fold enrichment (6-mer frequency, TF over GST control) | binding signal [3]: 1.12 fold enrichment (6-mer frequency, TF over GST control) | binding signal [5]: 1.05 fold enrichment (6-mer frequency, TF over GST control)

CAGCCC
binding signal [1]: 1.03 fold enrichment (6-mer frequency, TF over GST control) | binding signal [2]: 1.13 fold enrichment (6-mer frequency, TF over GST control) | binding signal [3]: 1.27 fold enrichment (6-mer frequency, TF over GST control) | binding signal [5]: 1.01 fold enrichment (6-mer frequency, TF over GST control)

ACTGGT
binding signal [1]: 1.1 fold enrichment (6-mer frequency, TF over GST control) | binding signal [3]: 1.08 fold enrichment (6-mer frequency, TF over GST control) | binding signal [5]: 1.03 fold enrichment (6-mer frequency, TF over GST control)

ACTCAG
binding signal [2]: 1.02 fold enrichment (6-mer frequency, TF over GST control) | binding signal [3]: 1.09 fold enrichment (6-mer frequency, TF over GST control)

TGGAAC
binding signal [2]: 1.02 fold enrichment (6-mer frequency, TF over GST control) | binding signal [6]: 1.86 fold enrichment (6-mer frequency, TF over GST control)

GGGAAA
binding signal [1]: 1.05 fold enrichment (6-mer frequency, TF over GST control) | binding signal [6]: 1.15 fold enrichment (6-mer frequency, TF over GST control) | binding signal [5]: 1.42 fold enrichment (6-mer frequency, TF over GST control)

AGCCAC
binding signal [1]: 1.03 fold enrichment (6-mer frequency, TF over GST control) | binding signal [2]: 1.04 fold enrichment (6-mer frequency, TF over GST control) | binding signal [3]: 1.07 fold enrichment (6-mer frequency, TF over GST control)

GTTACC
binding signal [1]: 1.12 fold enrichment (6-mer frequency, TF over GST control) | binding signal [2]: 1.07 fold enrichment (6-mer frequency, TF over GST control) | binding signal [5]: 1.11 fold enrichment (6-mer frequency, TF over GST control)

TGGAAG
binding signal [1]: 1.08 fold enrichment (6-mer frequency, TF over GST control) | binding signal [6]: 1.56 fold enrichment (6-mer frequency, TF over GST control) | binding signal [5]: 1.07 fold enrichment (6-mer frequency, TF over GST control)

CAATGT
binding signal [2]: 1 fold enrichment (6-mer frequency, TF over GST control)

AGTAAA
binding signal [1]: 1.22 fold enrichment (6-mer frequency, TF over GST control) | binding signal [6]: 1.09 fold enrichment (6-mer frequency, TF over GST control) | binding signal [5]: 1.06 fold enrichment (6-mer frequency, TF over GST control)

CATAAG
binding signal [6]: 1.13 fold enrichment (6-mer frequency, TF over GST control) | binding signal [4]: 1.42 fold enrichment (6-mer frequency, TF over GST control)

TGTTGT
binding signal [1]: 1.1 fold enrichment (6-mer frequency, TF over GST control) | binding signal [2]: 1.11 fold enrichment (6-mer frequency, TF over GST control) | binding signal [5]: 1.05 fold enrichment (6-mer frequency, TF over GST control)

GGACTT
binding signal [1]: 1.2 fold enrichment (6-mer frequency, TF over GST control) | binding signal [2]: 1.4 fold enrichment (6-mer frequency, TF over GST control) | binding signal [3]: 1.19 fold enrichment (6-mer frequency, TF over GST control) | binding signal [4]: 1.08 fold enrichment (6-mer frequency, TF over GST control) | binding signal [5]: 1.24 fold enrichment (6-mer frequency, TF over GST control)

GCCCGG
binding signal [2]: 1.04 fold enrichment (6-mer frequency, TF over GST control) | binding signal [5]: 1.05 fold enrichment (6-mer frequency, TF over GST control)

GGCTAT
binding signal [1]: 1.03 fold enrichment (6-mer frequency, TF over GST control) | binding signal [2]: 1.06 fold enrichment (6-mer frequency, TF over GST control) | binding signal [3]: 1.06 fold enrichment (6-mer frequency, TF over GST control) | binding signal [5]: 1.02 fold enrichment (6-mer frequency, TF over GST control)
